# Assay outcomes (PubChem BioAssay)
# Rows were chosen to be rich in hits. Some 6.1% of all compounds tested hit in one or more screens of this group.
# DRD3 agonist: qHTS of D3 Dopamine Receptor Agonist: qHTS; D(3) dopamine receptor (Homo sapiens), P35462; D3R DiscoveRx beta-arrestin cells, luminescence, 90 min; max activation, %; 0.58% of 410,000 active; AID 652048, 2013; in the data active = max activation above about 30%; note: 0% is about no effect
# Target sequence (P35462 whole entry, looked up): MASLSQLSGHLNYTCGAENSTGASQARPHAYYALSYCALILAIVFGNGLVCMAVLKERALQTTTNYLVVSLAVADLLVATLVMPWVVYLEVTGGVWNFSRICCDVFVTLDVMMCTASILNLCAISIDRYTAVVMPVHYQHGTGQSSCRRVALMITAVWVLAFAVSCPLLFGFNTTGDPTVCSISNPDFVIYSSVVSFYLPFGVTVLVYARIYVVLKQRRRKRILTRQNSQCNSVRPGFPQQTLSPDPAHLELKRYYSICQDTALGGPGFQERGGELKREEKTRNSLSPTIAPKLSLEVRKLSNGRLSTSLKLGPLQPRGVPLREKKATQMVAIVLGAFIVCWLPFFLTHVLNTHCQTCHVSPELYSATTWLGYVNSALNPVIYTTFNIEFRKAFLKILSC
#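 Agonist mode: compounds and dopamine controls were applied to plated cells for 90 min at 37 degrees C after an overnight attachment at 1500 cells/well. Luminescent read-out followed 30 - 60 minutes at room temperature with DiscoveRx detection reagent.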
# D1 ag: Allosteric Agonists of the Human D1 Dopamine Receptor: qHTS. D(1A) dopamine receptor (Homo sapiens), P21728. HEK293 T-REx D1 cells, calcium flux, agonist mode. activation, % at 2 µM. 1% of 360,000 active. AID 504660, 2011; in the data active = activation above about 30%; note: 0% is about no effect
#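 Agonism was scored from calcium flux recorded over 180 s (1 read/s) after pintool compound addition, following a 10-cycle baseline. Cells were inducible force-coupled HEK293 TREx D1, plated overnight at 30 C and loaded with no-wash calcium dye.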
# D3 antag: qHTS of D3 Dopamine Receptor Antagonist: qHTS; D(3) dopamine receptor (Homo sapiens), P35462; D3R cells, DiscoveRx beta-arrestin luminescence, antagonist mode; active compounds read low; max response, negative = inhibition, %; 2.5% of 360,000 active; AID 652054, 2013; in the data active = max response below about -50%; inconclusive = no clear call, values can overlap the other calls; note: % is set by controls: 0 for no effect and ±100 for the full control effect
#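 Cells expressing the human receptor were seeded at 1500 cells/well, incubated overnight at 37 degrees C in 5% CO2, then exposed to library compounds with dopamine controls for 90 minutes at 37 degrees C before luminescent detection.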
# D1 PAM: Potentiators of Human D1 Dopamine Receptor: qHTS. HEK293 TREx D1 cells, calcium flux, dopamine EC20 potentiation. potentiation, % at 10 µM. AID 504651, 2011. D(1A) dopamine receptor (Homo sapiens), P21728. 0.036% of 360,000 active; in the data active = potentiation above about 30%; note: 0% is about no effect
# D1 antagonist: Antagonist of Human D 1 Dopamine Receptor: qHTS; HEK293 TREx D1 cells, calcium flux, dopamine EC80; active compounds read low; 3.2% of 360,000 active; D(1A) dopamine receptor (Homo sapiens), P21728; AID 504652, 2011; activity change, negative = inhibition, % at 10 µM; in the data active = activity change below about -30%; note: % is set by controls: 0 for no effect and ±100 for the full control effect
#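 HEK293 T-REx cells expressing inducible, force-coupled D1 receptor; no-wash Ca dye, 30–90 min RT. Cmpd → 180 s read at 1 Hz → EC80 DA → 180 s read.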
# * = called active by the depositor; ? = inconclusive; . = no result shown.
SMILES,DRD3 agonist,D1 ag,D3 antag,D1 PAM,D1 antagonist
COc1ccc(NC(=O)CSc2oc(-c3ccc(F)cc3)nc2S(=O)(=O)c2ccc(C)cc2)c(OC)c1,1.1,2.6,.,1.0,25.4
Cc1ccc(S(=O)(=O)N(C)C)cc1NC(=S)NC(C)CCC(C)C (stereo unspecified),-14.6,12.0,2.3,-4.0,-58.9*
Cc1ccc2c(CNCc3ccc(C)o3)c(C(=O)O)n(Cc3ccccc3C)c2c1,3.8,0.5,.,4.7,11.9
COc1ccc(C(=O)C2CCN(CC(=O)Nc3ccc(C)cc3)CC2)cc1,-30.9,15.0,-112.8*,-11.9,-9.7
Cc1ccc(SC(C)C(=O)N2CCCC2)cc1 (stereo unspecified),3.0,0.4,-21.4,-6.7,-35.2*
COc1cccc(CNCc2cccn2-c2nnc(N3CCN(c4ccccc4)CC3)s2)c1,-7.5,10.3,.,-4.1,-5.5
Cc1ccc2c(c1)C(c1ccc(F)cc1)N(C(=O)c1ccc(OC(C)C)cc1)CC(=O)N2 (stereo unspecified),-28.3,4.1,.,1.9,10.0
CCCCn1nnnc1C(c1ccnc2ccccc12)N1CCN(C/C=C/c2ccccc2)CC1 (stereo unspecified),-18.1,.,-23.9,.,.
CCc1cccc(CN2CCC(CNC(=O)Nc3ccc(Cl)cc3)CC2)c1,-15.4,38.9*,3.2,-7.5,-43.7*
CC(C)c1cnc2c(c1SCc1cccc(C(F)(F)F)c1)c(=O)n(C)c(=O)n2C,10.3,7.7,.,2.8,4.1
COc1cc(OC)cc(-c2sc3ccc(OC)cc3c2C#CC2(N)CCCCC2)c1,35.8*,.,64.2,.,.
O=C(CSc1ncn[nH]1)Nc1ccc(Br)cc1F,3.3,1.1,-7.2,0.6,-36.1*
O=C(Nc1ccc(F)cc1F)N1CCCN(c2ccc(C(F)(F)F)cn2)CC1,6.5,10.1,17.9,-2.2,-12.9
CCOc1ccc(NC(=O)c2c(C)oc3nc(C)nc(N4CCOCC4)c23)cc1,-2.9,-0.6,.,2.9,6.9
Cc1cc(C)nc(/N=C(\N)Nc2ccc([N+](=O)[O-])cc2)n1,-2.6,20.8,-20.0,-5.2,3.7
C#CCOCCOCCOCCNc1nc(N2CCN(C(=O)CCCCCCCCCCNC(=O)[C@H](CCCCN)n3cc(C[C@@H](C)CC)nn3)CC2)nc(N2CCN(C(=O)CCCCCCCCCCNC(=O)[C@H](CCCN=C(N)N)n3cc(C[C@@H](C)CC)nn3)CC2)n1,-13.0,2.4,-76.3*,-7.8,-12.1
COc1ccc(C(CNC(=O)c2ccc(Cl)c(S(=O)(=O)N3CCCC3)c2)N2CCCC2)cc1 (stereo unspecified),-18.4,5.9,-77.1*,10.6,5.0
CCOC(=O)C(C)Sc1ccc2nnc(-c3ccc(F)cc3)n2n1 (stereo unspecified),35.1*,0.3,15.1,2.4,-2.8
Cc1ccc(C2CC(c3ccco3)=NN2S(C)(=O)=O)cc1 (stereo unspecified),-9.2,1.0,23.3,-3.1,-35.1*
O=C(Nc1ccc2c(c1)OCCO2)C1CCN(C(=O)c2ccc([N+](=O)[O-])cc2)CC1,-0.6,2.8,3.3,-8.4,-31.2*
Cc1ccc(-n2ncc3c(NCCC4=CCCCC4)ncnc32)cc1,3.0,5.5,.,-2.5,-11.6
COc1ccc(CCNC(=O)c2cc(S(=O)(=O)N3CCCCC3)ccc2Cl)cc1,-9.1,20.1,-7.8,3.2,-17.4
CCOC(=O)c1cccc(NC(=O)NC(C)c2c(-n3cccc3)sc3c2CCN(C)C3)c1 (stereo unspecified),-18.0,36.3*,.,-3.1,0.6
CC1=C(C(=O)Nc2cccnc2)C(c2ccc(F)cc2)n2nc(-c3cccc(C)c3)nc2N1 (stereo unspecified),1.3,-0.2,.,-1.4,-6.0
COc1cccc2cc(-c3nc(Nc4cccc(C)c4)sc3C)c(=O)oc12,80.3*,3.1,.,-2.0,8.7
SMILES,DRD3 agonist,D1 ag,D3 antag,D1 PAM,D1 antagonist
COc1nc(NC(C)C)nc(N(C#N)CN2C(=O)c3ccccc3S2(=O)=O)n1,-3.2,0.4,-57.7*,3.4,24.5
Cc1cccc(NS(=O)(=O)c2ccc3c(c2)n(C)c(=O)n3C)c1C,3.8,12.0,.,-2.5,-12.1
Cc1ccc(CNC(=O)c2sc3nc(C)cc(C)c3c2-n2cccc2)cc1,15.5,2.8,.,-1.4,-3.3
N#CC(C#N)=C1C=C2C=C(N3CCCCCC3)CCC2CC1 (stereo unspecified),6.2,382.7*,17.4,-16.1,-68.2*
COc1ccccc1-c1noc(-c2ccc(N(C)Cc3ccccc3)c([N+](=O)[O-])c2)n1,5.4,3.7,.,0.4,10.5
Cc1ccc(NC(=O)C2CCN(S(=O)(=O)c3ccc4c(c3)CCCC(=O)N4)CC2)c(Cl)c1,7.7,2.2,.,-3.1,-0.5
Cc1cc(S(=O)(=O)NC2CCCCC2)c(C)s1,7.7,5.2,-15.1,-5.8,-30.4*
Cc1nc2c(-c3ccccc3)c(C)nn2c(C)c1CCC(=O)NCc1ccc(Cl)cc1,5.0,0.5,.,0.6,-7.3
CCOC(=O)c1sc2ccccc2c1S(=O)(=O)N1CCN(c2cccc(C)c2)C(C)C1 (stereo unspecified),3.7,0.3,.,-4.6,7.4
Cc1ccc(C)c(N2CCN(C(=O)c3cn(CC(C)C)c(=O)c4c3c3ccccc3n4C)CC2)c1,4.0,1.1,.,2.4,2.6
CCC(c1nnnn1Cc1ccccc1)N1CCN(C/C=C/c2ccccc2)CC1 (stereo unspecified),-8.4,.,-98.8*,.,.
COc1cc2c(cc1NC(=O)C(C)N1CCN(S(=O)(=O)c3ccc(C)c(C)c3)CC1)oc1ccccc12 (stereo unspecified),31.4*,0.4,-20.9,2.3,5.5
CC(C)Oc1ccc(CNC(=O)C2CCN(C(=O)N3CCOc4ccc(Cl)cc43)CC2)cc1,4.3,3.1,.,-2.1,6.2
COc1ccc2cc1Oc1cc3c(cc1OC)CC[N+](C)(C)[C@H]3Cc1ccc(cc1)Oc1c(OC)c(OC)cc3c1[C@@H](C2)[N+](C)(C)CC3,-6.6,.,.,.,.
O=C(CSc1n[nH]c(-c2cccs2)n1)N1CCN(S(=O)(=O)c2ccccc2)CC1,1.5,6.5,-3.1,-10.6,-59.4*
COc1ccc(NC(=S)N/N=C2\CC(C)(C)Oc3ccc(OC)cc32)cc1,0.3,1.3,-24.4,-5.3,-0.4
CC(C)n1nc(C(=O)Nc2ccc3c(c2)OCO3)c2ccccc2c1=O,2.7,1.1,7.2,.,-32.5*
c1csc(-c2noc(COc3ccc4c(c3)CCCC4)n2)c1,5.5,27.5,32.6,-1.8,-38.6*
Cc1ccc(-c2c(C#N)c(N)n3c(nc4ccccc43)c2C#N)cc1,7.8,23.1,6.4,-15.1,-39.4*
O=C(CCNS(=O)(=O)c1ccc2c(c1)CCN2C(=O)C1CC1)N1CCN(c2ccccc2F)CC1,-2.7,2.8,.,-2.4,-19.3
CCOC(=O)c1c(NC(=O)CN2C(=O)NC(C)(c3ccc(OC(F)F)cc3)C2=O)sc(C)c1C (stereo unspecified),3.1,31.4*,-0.2,-1.0,21.0
CCOC(=O)c1c(NC(=O)CSc2cn(CCNC(=O)c3ccc(OC)c(OC)c3)c3ccccc23)sc2c1CCCC2,-0.6,2.2,.,-2.7,-4.6
CN(C)c1ccc(N=Nc2nccs2)cc1,-13.3,.,-82.3*,.,.
